Reference: PubChem BioAssay (Tox21)
Results filed as inconclusive are left out. Entries that show only a call come without a potency. The source made the active and inactive calls. Calls follow the shape of the dose curve; as a rule, active = well fitted cell-killing curve with a large enough effect in the repeat runs; inconclusive = weak or mixed curves, or effect the other way; inactive = no such curve, though single readings can be large or run the other way.

Test: qHTS assay to identify small molecule antagonists of the progesterone receptor (PR) signaling pathway - cell viability counter screen (AID 1346798); also: nearly all actives have a fitted effect of over 50% in size
Conditions: PR-UAS-bla HEK293T viability, CellTiter-Glo luminescence, 16 h; series mostly up to 92.4 µM
From the text: National Center for Advancing Translational Sciences [NCATS]
NIH Chemical Genomics Center [NCGC]
U.S. Environmental Protection Agency [EPA]
National Institutes of Environmental Health Sciences [NIEHS]
National Toxicology Program [NTP]
U.S. Food and Drug Administration [FDA]
Progesterone receptor (PR), a nuclear hormone receptor, plays an important role in development, metabolic homeostasis and reproduction. It is activated by the steroid hormone progesterone. Endocrine disrupting chemicals (EDCs) and their interactions with steroid hormone receptors like PR causes disruption of normal endocrine function. To identify the compounds that inhibit PR signaling, a PR-UAS-bla GripTite cell line i.e. PR-UAS-bla HEK293T (Invitrogen, Carlsbad, CA, USA) containing a beta-lactamase reporter gene under the control of an UAS response element was used to screen Tox21 10K compound library. The cytotoxicity of the Tox21 compound library against the PR-bla cell line was tested in parallel by measuring the cell viability using CellTiter-Glo assay in the same wells.
Tox21 Assay Protocol Summary:
PR-UAS-bla HEK293T cells were dispensed at 3,000 cells/4 uL of assay medium containing 2% charcoal stripped FBS per well into black wall/clear-bottom 1536-well plates using a Multidrop Combi (ThermoFisher Scientific, Waltham, MA) dispenser. After the assay plates were incubated at a 37C and 5% CO2 for 4 hr, 23 nL of compounds dissolved in DMSO, positive controls or DMSO only was transferred to the assay plate by a Pintool station (Kalypsys, San Diego, CA), followed by addition of 1 uL of R5020 in assay medium using a Flying Reagent Dispenser (FRD, Aurora Discovery, San Diego, CA). The plates were incubated at 37C and 5% CO2 for 16 hr. Then 1 uL of LiveBLAzer B/G FRET substrate was added using a Flying Reagent Dispenser, the plates were incubated at room temperature for 2 hours, and fluorescence intensity was measured by an Envision plate reader (PerkinElmer, Shelton, CT). For cell viability readout that measures cytotoxicity, 4 uL/well of CellTiter-Glo reagent was added into the assay plates using a FRD. After 30 min incubation at room temperature, the luminescence intensity in the plates was measured using a ViewLux (PerkinElmer) plate reader.

Row | SMILES | Potency
1 | CCCCCCCCCCCCC1CO1 (stereo not given) | inactive
2 | COc1cccc2sc(N)nc12 | inactive
3 | C=C(C)C(=O)OCCCCCCOC(=O)C(=C)C | inactive
4 | O=C(c1ccc2c(c1)C(=O)OC2=O)c1ccc2c(c1)C(=O)OC2=O | inactive
5 | CC(=O)OC(C)c1ccccc1 (stereo not given) | inactive
6 | Cc1nc2ccccc2c(=O)o1 | inactive
7 | CCS(=O)(=O)CCn1c([N+](=O)[O-])cnc1C | inactive
8 | O=C1OC(=O)c2ccccc21 | inactive
9 | CCC(O)C(C)(C)C (stereo not given) | inactive
10 | CC(CC(=O)O)CC(C)(C)C (stereo not given) | inactive
11 | COc1ccc(/C=N/NC(=O)c2ccncc2)cc1OC | inactive
12 | CCCCCN(CCCOC)C(=O)C(CCC(=O)O)NC(=O)c1ccc(Cl)c(Cl)c1 (stereo not given) | inactive
13 | C[Si]1(C)N[Si](C)(C)N[Si](C)(C)N1 | inactive
14 | NC(Cc1c[nH]c2ccccc12)C(=O)O (stereo not given) | inactive
15 | NC(=O)NC(=O)Cc1ccccc1 | inactive
16 | CN(C)CCOCCN(C)CCO | inactive
17 | C1=CCC(c2ccccc2)CC1 (stereo not given) | inactive
18 | CCOC(=O)OCC/C(SC(=O)OCC)=C(\C)N(C=O)Cc1cnc(C)nc1N | inactive
19 | CO[Si](CCCCl)(OC)OC | inactive
20 | CC(Cl)COP(=O)(OCC(C)Cl)OCC(C)Cl (stereo not given) | inactive

Row | SMILES | Potency
21 | Nc1ccc(C(=O)OCC(O)CO)cc1 (stereo not given) | inactive
22 | CC(C)C(=O)c1ccccc1 | inactive
23 | c1ccc(CNc2ncnc3nc[nH]c23)cc1 | inactive
24 | SCCSCCS | inactive
25 | COC(OC)C(C)c1ccccc1 (stereo not given) | inactive
26 | CC(=O)OC[C@H]1O[C@@H](OC(C)=O)[C@H](OC(C)=O)[C@@H]1OC(C)=O | inactive
27 | NCCc1ccn[nH]1 | inactive
28 | O=C(CN1CCN(Cc2ccc3c(c2)OCO3)CC1)N1c2ccccc2Sc2ccccc21 | inactive
29 | FC(F)(F)c1ccc(Cl)cc1Cl | inactive
30 | C=CCOCC(CO)(COCC=C)COCC=C | inactive
31 | CCCCCCCCCCCCCC(=O)OC | inactive
32 | CCCCOC(=O)[C@@H](C)Oc1ccc(Oc2ccc(C(F)(F)F)cn2)cc1 | inactive
33 | CO[Si](CCCS)(OC)OC | inactive
34 | CCNC(=O)NCCCOc1cccc(CN2CCCCC2)c1 | inactive
35 | C=COCCOCCOC=C | inactive
36 | CCCOCCOCCOCCO | inactive
37 | CC(C)(c1ccc(Oc2ccc3c(c2)C(=O)OC3=O)cc1)c1ccc(Oc2ccc3c(c2)C(=O)OC3=O)cc1 | inactive
38 | Nc1ccc(S(=O)(=O)NC(=O)c2ccccc2)cc1 | inactive
39 | C[C@H]1O[C@H](O[C@H]2[C@H](O)[C@@H](O)[C@@H](O[C@H]3[C@H](O)[C@@H](O)[C@H](O)O[C@@H]3CO)O[C@@H]2CO)[C@H](O)[C@@H](O)[C@@H]1N[C@H]1C=C(CO)[C@@H](O)[C@H](O)[C@H]1O | inactive
40 | CCCCCCCCCOCC1CO1 (stereo not given) | inactive
